# Data published in PubChem BioAssay.
# Some compounds were tested as several samples or in several runs, with calls that do not always agree. The source made the active and inactive calls. Unless noted, the rule behind the calls is not given here.
# Legend:
# [1] = system: Aerobactin synthetase IucA (Klebsiella pneumoniae hvKP1); test: IucA enzyme inhibition, primary screen, biochemical, Spectrum library (AID 1346200); conditions: malachite green pyrophosphate, A620, at 8 µM, stronger effect = lower value;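 note: 100% = wells without compound and 0% = wells lacking enzyme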
# [2] = system: Aerobactin synthetase IucA (Klebsiella pneumoniae, hypervirulent); test: biochemical IucA inhibition screen of LOPAC library by absorbance (AID 1346212); conditions: IucA enzyme assay, absorbance (OD) readout; stronger effect = lower value;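 tested at 8 µM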;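 note: 100% = no compound wells and 0% = no enzyme wells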
# [3] = viability loss with induced miR-34 in A549 – imaging, A549 dox-inducible miR-34, nuclei and caspase counts, primary screen (AID 1347080;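 active = compounds whose cell count with miR-34 switched on is under 0.7 times the count with it off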); conditions: A549 miR-34 inducible, Hoechst nuclei count, 48 h
# [4] = blockers of cellular phospholipid synthesis – cell-based, LOPAC library, screen 4, primary screen (AID 1347384); conditions: animal cells, phospholipid biosynthesis inhibition screen; at 10 µM
# [5] = P. berghei load reduction in hepatocytes – cell-based, HepG2, luciferase luminescence, HepG2 viability, primary screen (AID 624349; in the data active = parasite load remaining mostly below about 12%, no sharp cut-off; inactive = mostly above about 10%;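 note: 100% = mean of DMSO negative control wells on the same plate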); conditions: P. berghei liver stage in HepG2, luciferase luminescence, concentration not given here; parasite load remaining: stronger effect = lower value; viability: measured here: HepG2 viability without parasites
# [6] = target: Mitogen-activated protein kinase 7 (Homo sapiens) (UniProt Q13164); test: Gal4-ERK5 driven luciferase induction – cell-based, HTS, primary screen (AID 1508626;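 active = luciferase signal above three times the same-plate solvent-only control wells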;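 note: luciferase driven by Gal4-ERK5 fusion binding five Gal4 sites before minimal TATA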); conditions: HeLa Gal4-ERK5 transactivation, 18 h, at 5 µM, stronger effect = higher value
# Chain of Mitogen-activated protein kinase 7 (Homo sapiens) (Q13164 whole entry, looked up, the tested form may be a part): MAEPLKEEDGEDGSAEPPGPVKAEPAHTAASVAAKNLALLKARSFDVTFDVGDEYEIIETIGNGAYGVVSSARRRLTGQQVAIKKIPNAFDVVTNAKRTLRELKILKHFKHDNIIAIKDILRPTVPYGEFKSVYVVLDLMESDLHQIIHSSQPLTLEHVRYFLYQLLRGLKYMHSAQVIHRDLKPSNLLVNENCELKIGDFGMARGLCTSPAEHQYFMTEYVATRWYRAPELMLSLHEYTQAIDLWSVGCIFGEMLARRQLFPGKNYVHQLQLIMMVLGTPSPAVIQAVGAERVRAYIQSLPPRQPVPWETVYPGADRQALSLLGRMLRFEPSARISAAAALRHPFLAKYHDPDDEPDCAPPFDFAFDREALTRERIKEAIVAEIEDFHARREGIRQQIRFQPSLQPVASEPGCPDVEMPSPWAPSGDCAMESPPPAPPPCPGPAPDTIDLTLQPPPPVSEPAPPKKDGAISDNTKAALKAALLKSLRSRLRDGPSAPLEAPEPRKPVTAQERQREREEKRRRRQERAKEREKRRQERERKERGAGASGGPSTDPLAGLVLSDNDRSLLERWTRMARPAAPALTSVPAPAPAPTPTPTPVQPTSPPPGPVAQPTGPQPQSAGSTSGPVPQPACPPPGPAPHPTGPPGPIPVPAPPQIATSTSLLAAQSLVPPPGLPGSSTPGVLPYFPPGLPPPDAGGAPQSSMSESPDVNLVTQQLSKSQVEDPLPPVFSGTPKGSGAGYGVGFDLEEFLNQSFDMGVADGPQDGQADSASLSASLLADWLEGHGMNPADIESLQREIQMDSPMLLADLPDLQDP
# [7] = measured here: relative caspase fold change +Dox/-Dox
# [8] = measured here: total cells with miR-34 induction, stronger effect = lower value
# [9] = measured here: total cells without miR-34 induction
structure (smiles),measurement,setting,value
CN(C)CCC=C1c2ccccc2C=Cc2ccccc21,activity remaining,[1],111% (inactive)
same,remaining activity,[2],109% (inactive)
C[C@H]1c2cccc(O)c2C(O)=C2C(=O)[C@]3(O)C(O)=C(C(N)=O)C(=O)[C@@H](N(C)C)[C@@H]3[C@@H](O)[C@@H]21,activity remaining,[1],93.8% (inactive)
same,remaining activity,[2],104% (inactive)
CNC[C@H](O)c1cccc(O)c1,activity remaining,[1],103% (inactive)
same,remaining activity,[2],112% (inactive)
O=C(O)c1cc2cc(F)ccc2[nH]1,activity remaining,[1],106% (inactive)
same,remaining activity,[2],86.3% (inactive)
CN1C[C@H](C(=O)N[C@]2(C)O[C@@]3(O)[C@@H]4CCCN4C(=O)[C@H](Cc4ccccc4)N3C2=O)C[C@@H]2c3cccc4[nH]cc(c34)C[C@H]21,activity remaining,[1],118% (inactive)
same,remaining activity,[2],105% (inactive)
CN(C)C(=O)Oc1cccc([N+](C)(C)C)c1,activity remaining,[1],87.4% (inactive)
same,remaining activity,[2],120% (inactive)
NCCSSCCN,activity remaining,[1],116% (inactive)
same,remaining activity,[2],117% (inactive)
O=C(CCCN1CCC(O)(c2ccc(Cl)cc2)CC1)c1ccc(F)cc1,activity remaining,[1],117% (inactive)
same,remaining activity,[2],100% (inactive)
O=C(O)c1cccnc1Nc1cccc(C(F)(F)F)c1,activity remaining,[1],117% (inactive)
same,remaining activity,[2],115% (inactive)
Nc1nc2c(ncn2COCCO)c(=O)[nH]1,activity remaining,[1],118% (inactive)
same,remaining activity,[2],120% (inactive)
CCN(CC)CCNC(=O)c1ccc(NC(C)=O)cc1,activity remaining,[1],92.5% (inactive)
same,remaining activity,[2],109% (inactive)
CC(C)NCC(O)c1cc(O)cc(O)c1 (stereo not given),activity remaining,[1],126% (inactive)
same,remaining activity,[2],118% (inactive)
O=C(O)c1cc(=O)c2ccc(Cl)cc2[nH]1,activity remaining,[1],94.8% (inactive)
same,remaining activity,[2],85.9% (inactive)
CCCCC1C(=O)N(c2ccccc2)N(c2ccccc2)C1=O,activity remaining,[1],117% (inactive)
same,remaining activity,[2],102% (inactive)
NCCc1cnc[nH]1,activity remaining,[1],112% (inactive)
same,remaining activity,[2],112% (inactive)
CCCCc1oc2ccccc2c1C(=O)c1cc(I)c(OCCN(CC)CC)c(I)c1,activity remaining,[1],123% (inactive)
same,remaining activity,[2],101% (inactive)
CCO/C([O-])=N/c1c[n+](N2CCOCC2)no1,activity remaining,[1],99.6% (inactive)
same,remaining activity,[2],128% (inactive)
NCCS(=O)(=O)O,activity remaining,[1],123% (inactive)
same,remaining activity,[2],97.8% (inactive)
OC(CCN1CCCCC1)(c1ccccc1)C1CCCCC1 (stereo not given),activity remaining,[1],97.3% (inactive)
same,remaining activity,[2],104% (inactive)
CN1CCN(C2=Nc3ccccc3Oc3ccc(Cl)cc32)CC1,activity remaining,[1],120% (inactive)
same,remaining activity,[2],110% (inactive)
CN(C)[C@@H]1C(=O)C(C(N)=O)=C(O)[C@@]2(O)C(=O)C3=C(O)c4c(O)ccc(Cl)c4[C@@H](O)[C@H]3C[C@@H]12,activity remaining,[1],97% (inactive)
same,remaining activity,[2],92.3% (inactive)
CN/C(=C\[N+](=O)[O-])NCCSCc1ccc(CN(C)C)o1,activity remaining,[1],91.1% (inactive)
same,remaining activity,[2],101% (inactive)
C[C@](N)(Cc1ccc(O)c(O)c1)C(=O)O,activity remaining,[1],121% (inactive)
same,remaining activity,[2],113% (inactive)
FC(F)(F)c1ccccc1-n1ccnc1,activity remaining,[1],85.9% (inactive)
same,remaining activity,[2],102% (inactive)
CN1CCN(CCCN2c3ccccc3Sc3ccc(C(F)(F)F)cc32)CC1,activity remaining,[1],122% (inactive)
same,remaining activity,[2],93.4% (inactive)
CC12CC3CC(C)(C1)CC(N)(C3)C2,activity remaining,[1],108% (inactive)
same,remaining activity,[2],92.7% (inactive)
C[C@](N)(Cc1ccc(O)cc1)C(=O)O,activity remaining,[1],120% (inactive)
same,remaining activity,[2],110% (inactive)
CN(C)CCCC1(c2ccc(F)cc2)OCc2cc(C#N)ccc21 (stereo not given),activity remaining,[1],102% (inactive)
same,remaining activity,[2],124% (inactive)
CN(C)C(=O)C(CCN1CCC(O)(c2ccc(Cl)cc2)CC1)(c1ccccc1)c1ccccc1,activity remaining,[1],113% (inactive)
same,remaining activity,[2],114% (inactive)
NC(=O)c1ncn([C@@H]2O[C@H](CO)[C@@H](O)[C@H]2O)n1,activity remaining,[1],120% (inactive)
same,remaining activity,[2],96.8% (inactive)
NC1(C(=O)O)CC1,activity remaining,[1],94.3% (inactive)
same,remaining activity,[2],88.1% (inactive)
CN1Cc2c(N)cccc2C(c2ccccc2)C1 (stereo not given),activity remaining,[1],119% (inactive)
same,remaining activity,[2],109% (inactive)
Nc1ncn([C@@H]2O[C@H](CO)[C@@H](O)[C@H]2O)c(=O)n1,activity remaining,[1],104% (inactive)
same,remaining activity,[2],112% (inactive)
CNC(=O)Oc1ccc2c(c1)[C@]1(C)CCN(C)[C@@H]1N2C,activity remaining,[1],116% (inactive)
same,remaining activity,[2],110% (inactive)
N[C@@H](Cc1ccc(O)c(O)c1)C(=O)O,activity remaining,[1],115% (inactive)
same,remaining activity,[2],97% (inactive)
NC/C=C/C(=O)O,activity remaining,[1],107% (inactive)
same,remaining activity,[2],101% (inactive)
CCCCNc1ccc(C(=O)OCCN(C)C)cc1,activity remaining,[1],118% (inactive)
same,remaining activity,[2],97.3% (inactive)
C[N+]1(C)C2CC(OC(=O)[C@@H](CO)c3ccccc3)CC1C1OC12 (stereo not given in full),activity remaining,[1],102% (inactive)
same,fold change,[3]; stronger effect = lower value,0.839 (inactive)
same,fold change,[3]; [7],1.06
same,cell count,[3]; [8],10100
same,cell count,[3]; [9],12100
CN1CCN(CCCN2c3ccccc3Sc3ccc(Cl)cc32)CC1,activity remaining,[1],123% (inactive)
same,remaining activity,[2],86.1% (inactive)
same,outcome,[4],inactive
NNc1nncc2ccccc12,activity remaining,[1],102% (inactive)
same,remaining activity,[2],101% (inactive)
CN(C)CCCN1c2ccccc2Sc2ccccc21,activity remaining,[1],109% (inactive)
same,remaining activity,[2],95% (inactive)
COc1ccc2[nH]cc(CCNC(C)=O)c2c1,activity remaining,[1],111% (inactive)
same,remaining activity,[2],118% (inactive)
CNCCCN1c2ccccc2CCc2ccccc21,activity remaining,[1],100% (inactive)
same,remaining activity,[2],105% (inactive)
CCCCNC(=O)NS(=O)(=O)c1ccc(C)cc1,activity remaining,[1],120% (inactive)
same,remaining activity,[2],95.4% (inactive)
CC[C@@]1(C2O[C@@H](C3O[C@@](O)(CC)[C@H](C)C[C@@H]3C)C[C@@H]2C)CC[C@H]([C@]2(C)CCC3(C[C@H](O)[C@@H](C)[C@@H]([C@H](C)[C@@H](OC)[C@H](C)C(=O)O)O3)O2)O1 (stereo not given in full),parasite load remaining,[5],17.9% (inactive)
same,viability,[5],72.8%
same,activity remaining,[1],112% (inactive)
same,fold change,[3]; stronger effect = lower value,1.04 (inactive)
same,fold change,[3]; [7],1.48
same,cell count,[3]; [8],3480
same,cell count,[3]; [9],3340
same,luciferase signal,[6],32 AU (inactive)
